We go through 13 compounds from PubChem BioAssay (Tox21).

A number with no mark means an inactive call. Results filed as inconclusive are left out. Active and inactive are the calls of the source. Unless noted, calls come from the whole dose curve; as a rule, active = well fitted curve in the direction sought with a large enough effect in the repeat runs; inconclusive = weak or mixed curves; inactive = no such curve, though single readings can be large; an effect the other way counts as inactive or inconclusive.

Assay [1] is described as follows: qHTS assay to identify small molecule antagonists of the estrogen receptor alpha (ER-alpha) signaling pathway using the BG1 cell line in the presence of 0.1 nM 17-beta-estradiol - cell viability counter screen (AID 1259241). Note: nearly all actives have a fitted effect of over 40% in size. A digest of the protocol:
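Cytotoxicity counter-screen: live-cell protease activity measured by fluorescence (30 min reagent step) in the same wells. Cells were VM7Luc4E2 with endogenous ER-alpha and ERE-driven luciferase, treated 22 hr at 37C alongside 0.1 nM 17beta-estradiol final.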
In general terms: qHTS replaces the single test concentration by a dilution series.

A short description of assay [2]: qHTS assay to identify small molecule antagonists of the androgen receptor (AR) signaling pathway using the MDA cell line in the presence of 0.5 nM R1881 - cell viability counter screen (AID 1259242). Note: nearly all actives have a fitted effect of over 45% in size. A digest of the protocol: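 R1881 at 0.5 nM final stimulated MDA-kb2 cells during 16 hr compound treatment at 37C. Cytotoxicity read: CellTiter-Fluor fluorescence after 30 min.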

Assay [3] concerns the target Estrogen receptor (Homo sapiens) (UniProt P03372). The assay can be described thus: qHTS assay to identify small molecule antagonists of the estrogen receptor alpha (ER-alpha) signaling pathway using the BG1 cell line in the presence of 0.1 nM 17-beta-estradiol (AID 1259244). Note: nearly all actives have a fitted effect of over 50% in size. Put shortly: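 VM7Luc4E2; 4xERE-luciferase; 0.1 nM E2 final; 22 h co-incubation, 37C; ONE-Glo luminescence after 30 min at room temperature.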

A short description of assay [4]: qHTS assay to identify small molecule HDAC inhibitors (AID 1259364). Note: potency is the fitted concentration of half-maximal effect.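 Note: wild-type HCT-116 cells with endogenous class I/II HDAC activity; nearly all actives have a fitted effect of over 45% in size.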 A digest of the protocol: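 Relative class I and II HDAC activity is taken from the luminogenic signal in HCT-116 cells, with compound exposure 2 hr and reagent development 30 min at room temperature.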
Assay [5] can be described thus: qHTS assay to identify small molecule HDAC inhibitors - cell viability counter screen (AID 1259365). Note: series mostly up to about 92 µM; nearly all actives have a fitted effect of over 50% in size. Put shortly:
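CellTiter-Glo luminescence (30 min, room temperature) reported viability after a 2 h compound exposure at 37 C. Cells: wild-type HCT-116, 1,500 per well, seeded the night before.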

A short description of assay [6]: qHTS assay to identify small molecule agonists of the sonic hedgehog signaling (Shh) pathway - cell viability counter screen (AID 1259366). Note: nearly all actives have a fitted effect of over 50% in size. Note: potency is the fitted concentration of half-maximal effect. Put shortly: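 Cytotoxicity counter screen: CellTiter-Fluor reagent added after 23 h compound exposure, then 1 h at 37C and fluorescence read. Cells were 3T3 Gli1-Luc, seeded 2,000 per well and dosed 4 h post-plating.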
Assay [7] in a line: qHTS assay to identify small molecule agonists of the sonic hedgehog signaling (Shh) pathway (AID 1259368; calls by dose curve;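 note: NIH/3T3-derived 3T3Gli1-Luc cells carrying a stable Gli1-driven firefly luciferase reporter; series mostly up to about 92 µM; nearly all actives have a fitted effect of over 15% in size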). A digest of the protocol: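 Mouse fibroblast (NIH/3T3) reporter cells with stably integrated Gli1-Luc were treated 24 hr with compound; firefly luciferase luminescence served as the read-out.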
Assay [8] can be described thus: qHTS assay to identify small molecule antagonists of the sonic hedgehog signaling (Shh) pathway (AID 1259369; calls by dose curve; note: nearly all actives have a fitted effect of over 45% in size; note: potency is the fitted concentration of half-maximal effect). A digest of the protocol: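 Conditioned medium drives Shh signalling in 3T3Gli1-Luc cells; compounds in DMSO co-applied, 24hr at 37 C, then luciferase luminescence.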
Assay [9] can be described thus: qHTS assay to identify small molecule agonists of the estrogen receptor beta (ER-beta) signaling pathway - cell viability counter screen (AID 1259380). Note: nearly all actives have a fitted effect of over 30% in size. Note: potency is the fitted concentration of half-maximal effect. A digest of the protocol: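 Cells used were ER-beta-UAS-bla HEK293T in medium with 2% charcoal-stripped FBS. They were treated for 16 hr at 37C. Viability came from CellTiter-Glo luminescence.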
A short description of assay [10]: qHTS assay to identify small molecule antagonists of the estrogen receptor beta (ER-beta) signaling pathway - cell viability counter screen (AID 1259382). Note: series mostly up to about 92 µM; nearly all actives have a fitted effect of over 55% in size. A digest of the protocol:
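Agonist-stimulated (1nM E2) ER-beta-UAS-bla HEK293T cells are incubated with library compounds for 16 hr at 37C. Cell viability is then assessed in the reporter-assay wells by adding CellTiter-Glo and reading luminescence after 30 min.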

The target of assay [11] is Estrogen receptor (Homo sapiens) (UniProt P03372). The assay can be described thus: qHTS assay to identify small molecule agonists of the estrogen receptor alpha (ER-alpha) signaling pathway in the presence of an antagonist (AID 1259383; calls by dose curve; note: top concentration of the series differs between compounds; nearly all actives have a fitted effect of over 15% in size). Put shortly:
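Using VM7Luc4E2 cells seeded 24hr before treatment, antagonist ICI-182,780 (10.0nM final) was added, followed by compounds at 15 concentrations. Plates incubated 22hr; ONE-Glo luminescence quantified reporter activity.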

Assay [12] in a line: qHTS assay to identify small molecule antagonists of the sonic hedgehog signaling (Shh) pathway - cell viability counter screen (AID 1259367). Note: nearly all actives have a fitted effect of over 55% in size. Note: potency is the fitted concentration of half-maximal effect. Put shortly:
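NIH/3T3-derived Gli1-Luc reporter cells, 2,000/well, plated 4 hr before compound addition, then stimulated with conditioned medium for 24 hr at 37C. Viability measured in the same wells by CellTiter-Fluor fluorescence, reagent added at 23 hr for 1 hr.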

Assay [13] in a line: qHTS assay to identify small molecule agonists of the androgen receptor (AR) signaling pathway in the presence of an antagonist - cell viability counter screen (AID 1259379).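 Note: MDA-kb2 human breast cancer cells carrying an MMTV luciferase reporter; series mostly up to about 92 µM; nearly all actives have a fitted effect of over 25% in size.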 A digest of the protocol: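 A CellTiter-Fluor read-out measured viability of MDA-kb2 reporter cells (MMTV promoter with AR and GR response elements). Treatment: nilutamide 3.0uM final with compounds at 15 concentrations, 16 hr, 37C, 0% CO2.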

Assay [14] is described as follows: qHTS assay to identify small molecule agonists or antagonists of the thyroid stimulating hormone receptor (TSHR) signaling pathway - wild type cell line counter screen (AID 1259384; calls by dose curve). Put shortly:
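Wild-type Hek293 cells, 800/well, 18 h at 37C, then compound with Ro20-1724 for 30 min RT. cAMP by HTRF (cAMP-d2/anti-cAMP cryptate), 1 h RT, fluorescence read. 15 concentrations, triplicates.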

Assay [15] has as its target Thyrotropin receptor (Homo sapiens) (UniProt P16473). The assay can be described thus: qHTS assay to identify small molecule antagonists of the thyroid stimulating hormone receptor (TSHR) signaling pathway (AID 1259385; calls by dose curve; note: nearly all actives have a fitted effect of over 20% in size). Put shortly:
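TSHR-HEK293 cells (800/well) plated 18 h, then compounds with Ro20-1724 and TSH at 1.5 ng/mL final, 30 min at room temperature. cAMP quantified by HTRF (cAMP-d2/anti-cAMP-cryptate, 1 h); 15 concentrations in triplicate.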

Assay [16] concerns the target Estrogen receptor beta (Homo sapiens) (UniProt Q92731). The assay can be described thus: qHTS assay to identify small molecule agonists of the estrogen receptor beta (ER-beta) signaling pathway (AID 1259377; active = well fitted activation curve with a large enough effect in the signal ratio in the repeat runs, not every such curve was filed as active; the % refers to the signal ratio). Put shortly:
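Ratiometric beta-lactamase FRET read-out came after 2 h substrate loading at room temperature. It followed 16 h compound treatment at 37C of GripTite HEK293T cells carrying a UAS-bla reporter, plated in 2% charcoal-stripped FBS medium.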

For assay [17] the target is unchanged. The assay can be described thus: qHTS assay to identify small molecule antagonists of the estrogen receptor beta (ER-beta) signaling pathway (AID 1259378; active = well fitted inhibition curve with a large enough effect in the signal ratio in the repeat runs, not every such curve was filed as active; the % refers to the signal ratio; note: potency is the fitted concentration of half-maximal effect). Put shortly: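 ER-beta-UAS-bla HEK293T cells in 2% charcoal-stripped FBS medium treated with compound plus 1nM final 17-beta-estradiol for 16 hr at 37C. Beta-lactamase reporter read by FRET substrate fluorescence after 2 hours at room temperature.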

In assay [18] the target is Androgen receptor (Homo sapiens) (UniProt P10275). The assay can be described thus: qHTS assay to identify small molecule agonists of the androgen receptor (AR) signaling pathway in the presence of an antagonist (AID 1259381; calls by dose curve; note: nearly all actives have a fitted effect of over 15% in size). Put shortly:
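Using human MDA-kb2 cells with an MMTV promoter–luciferase construct (AR and GR response elements), agonist activity is scored under 3.0uM nilutamide (final) co-treatment; 16hr incubation, 37C, luminescence readout via ONE-Glo.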

Estrogen receptor (Homo sapiens), sequence (P03372 whole entry, looked up): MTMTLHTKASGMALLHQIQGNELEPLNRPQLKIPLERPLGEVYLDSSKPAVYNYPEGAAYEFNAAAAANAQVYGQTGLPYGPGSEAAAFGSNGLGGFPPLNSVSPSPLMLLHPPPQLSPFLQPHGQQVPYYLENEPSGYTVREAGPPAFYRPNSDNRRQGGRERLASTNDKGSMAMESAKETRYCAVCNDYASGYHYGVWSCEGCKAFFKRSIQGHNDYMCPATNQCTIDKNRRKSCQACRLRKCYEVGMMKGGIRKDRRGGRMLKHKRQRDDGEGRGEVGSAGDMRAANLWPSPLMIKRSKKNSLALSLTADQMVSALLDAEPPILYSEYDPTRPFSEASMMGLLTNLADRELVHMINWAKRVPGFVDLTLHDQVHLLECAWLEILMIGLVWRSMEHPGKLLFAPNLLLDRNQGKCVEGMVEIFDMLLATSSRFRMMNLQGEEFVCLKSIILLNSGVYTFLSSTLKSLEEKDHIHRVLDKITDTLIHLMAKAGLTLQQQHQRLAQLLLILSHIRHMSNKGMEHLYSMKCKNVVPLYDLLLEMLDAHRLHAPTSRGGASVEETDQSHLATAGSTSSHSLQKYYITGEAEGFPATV
Estrogen receptor beta (Homo sapiens), sequence (Q92731 whole entry, looked up): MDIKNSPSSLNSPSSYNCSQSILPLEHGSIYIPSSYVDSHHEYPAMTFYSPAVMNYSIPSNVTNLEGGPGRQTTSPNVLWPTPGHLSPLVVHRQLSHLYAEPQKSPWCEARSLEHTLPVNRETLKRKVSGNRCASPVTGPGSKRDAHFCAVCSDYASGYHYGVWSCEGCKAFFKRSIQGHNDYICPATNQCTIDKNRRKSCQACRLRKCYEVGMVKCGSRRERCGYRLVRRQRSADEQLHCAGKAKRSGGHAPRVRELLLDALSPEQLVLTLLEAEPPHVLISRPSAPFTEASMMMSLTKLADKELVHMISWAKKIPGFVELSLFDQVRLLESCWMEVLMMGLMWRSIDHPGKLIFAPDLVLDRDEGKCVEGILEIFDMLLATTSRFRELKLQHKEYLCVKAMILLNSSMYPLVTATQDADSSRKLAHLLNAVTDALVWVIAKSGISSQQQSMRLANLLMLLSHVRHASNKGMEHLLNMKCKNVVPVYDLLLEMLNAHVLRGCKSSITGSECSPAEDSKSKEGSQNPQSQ
Thyrotropin receptor (Homo sapiens), sequence (P16473 whole entry, looked up): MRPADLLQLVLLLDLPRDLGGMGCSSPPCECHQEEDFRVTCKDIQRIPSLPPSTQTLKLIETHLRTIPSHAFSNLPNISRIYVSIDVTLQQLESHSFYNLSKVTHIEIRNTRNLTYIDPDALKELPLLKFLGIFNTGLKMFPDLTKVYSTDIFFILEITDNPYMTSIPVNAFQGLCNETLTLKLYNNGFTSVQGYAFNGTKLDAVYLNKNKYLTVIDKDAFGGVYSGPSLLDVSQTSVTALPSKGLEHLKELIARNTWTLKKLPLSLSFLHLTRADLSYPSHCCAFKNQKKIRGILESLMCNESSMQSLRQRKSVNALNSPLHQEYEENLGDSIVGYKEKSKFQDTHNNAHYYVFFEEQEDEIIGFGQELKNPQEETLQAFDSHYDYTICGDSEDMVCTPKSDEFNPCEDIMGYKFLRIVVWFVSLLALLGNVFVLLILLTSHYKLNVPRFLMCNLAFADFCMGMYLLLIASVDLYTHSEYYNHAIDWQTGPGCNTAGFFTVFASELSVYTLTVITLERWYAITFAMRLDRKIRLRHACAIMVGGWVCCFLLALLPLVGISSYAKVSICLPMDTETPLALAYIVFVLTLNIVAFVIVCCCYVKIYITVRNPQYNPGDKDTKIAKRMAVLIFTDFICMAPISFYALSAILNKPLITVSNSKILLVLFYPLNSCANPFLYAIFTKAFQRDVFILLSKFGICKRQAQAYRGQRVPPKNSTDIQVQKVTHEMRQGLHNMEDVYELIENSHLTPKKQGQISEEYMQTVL
Androgen receptor (Homo sapiens), sequence (P10275 whole entry, looked up): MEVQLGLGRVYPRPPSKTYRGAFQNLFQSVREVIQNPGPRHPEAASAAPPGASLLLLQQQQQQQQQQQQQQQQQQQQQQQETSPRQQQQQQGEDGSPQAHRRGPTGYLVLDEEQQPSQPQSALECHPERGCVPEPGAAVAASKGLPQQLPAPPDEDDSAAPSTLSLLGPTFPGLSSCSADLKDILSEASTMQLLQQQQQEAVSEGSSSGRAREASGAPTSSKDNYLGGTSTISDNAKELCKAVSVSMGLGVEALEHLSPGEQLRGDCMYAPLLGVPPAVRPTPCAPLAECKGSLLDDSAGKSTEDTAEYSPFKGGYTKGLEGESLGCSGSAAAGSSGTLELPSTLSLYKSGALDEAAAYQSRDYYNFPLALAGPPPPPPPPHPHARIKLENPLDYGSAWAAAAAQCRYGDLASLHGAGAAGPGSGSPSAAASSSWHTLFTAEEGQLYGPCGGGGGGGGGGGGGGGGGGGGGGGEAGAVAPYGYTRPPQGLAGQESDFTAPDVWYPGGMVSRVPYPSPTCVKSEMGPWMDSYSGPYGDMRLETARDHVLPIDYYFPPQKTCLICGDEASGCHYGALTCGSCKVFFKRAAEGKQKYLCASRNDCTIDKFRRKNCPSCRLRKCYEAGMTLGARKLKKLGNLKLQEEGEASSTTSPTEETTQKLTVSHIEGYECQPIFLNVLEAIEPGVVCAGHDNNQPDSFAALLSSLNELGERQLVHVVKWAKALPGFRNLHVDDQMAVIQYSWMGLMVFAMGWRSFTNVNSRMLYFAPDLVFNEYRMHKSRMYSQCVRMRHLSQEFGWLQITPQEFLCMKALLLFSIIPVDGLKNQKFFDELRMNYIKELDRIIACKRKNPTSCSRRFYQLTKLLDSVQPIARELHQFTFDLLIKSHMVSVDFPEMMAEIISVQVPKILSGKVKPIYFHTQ

Consider `CNc1ccccc1`, for which the Potency result in assay [1], in assay [2], in [3], in assay [4], in assay [6] and in assay [7] was “inactive” in each case. Besides, the Potency result in assay [8], in assay [9], in [10] and in assay [11] was “inactive” throughout. In assay [5], the result was inactive.

`COc1ccc(C(=O)Nc2ccccc2)cc1[N+](=O)[O-]`: the Potency entry in [1], in [2], in [3], in assay [6], in [12] and in assay [7] was “inactive” in each case. Besides, the Potency result in assay [13], in [10], in [11] and in assay [15] was “inactive” throughout. The Potency in assay [4] is 24.5 µM (active); in assay [9], 30.9 µM (active). Also, the compound was called inactive in [5] and in assay [14].

Turning to `C[C@H]1C[C@H]2[C@@H]3CCC4=CC(=O)C=C[C@]4(C)[C@@]3(F)[C@@H](O)C[C@]2(C)[C@@]1(O)C(=O)COP(=O)(O)O`, the Potency result in assay [1], in assay [2], in [3], in [4], in [6] and in [12] was “inactive” each time. In addition, the Potency entry in assay [7], in assay [16], in assay [17], in assay [13], in assay [9] and in assay [10] was “inactive” throughout. The Potency result in assay [11] and in assay [15] was “inactive” throughout. Besides, in assay [5], the call was inactive.

On to `SCCOCCOCCS`, for which the Potency result in assay [1], in assay [2], in assay [3], in assay [4], in assay [6] and in [12] was “inactive” in each case. For the same compound, the Potency result in assay [8], in assay [13], in [10] and in [11] was “inactive” each time. Further, in assay [5], the compound was classed as inactive.

For `CCc1cnc(C(=O)O)c(C(=O)O)c1`, the Potency entry in [1], in assay [2], in assay [3], in assay [4], in [6] and in [12] was “inactive” in each case. The Potency result in [7], in assay [8], in assay [13], in assay [10] and in assay [11] was “inactive” in each case. In assay [5], the call was inactive.

Turning to `COc1ccnc2c1CCCCC2S(=O)c1nc2ccccc2[nH]1` (stereo not drawn), the Potency result in [1], in assay [2], in assay [3], in [4], in assay [6] and in assay [12] was “inactive” each time. In addition, the Potency entry in [7], in assay [8], in [13], in assay [10], in [11] and in assay [15] was “inactive” in each case. For the same compound, the call in assay [5] was inactive.

On to `C1=COCCC1`, for which the Potency entry in assay [1], in assay [2], in assay [3], in [4], in assay [6] and in assay [12] was “inactive” throughout. The Potency result in assay [7], in [8], in assay [10] and in assay [11] was “inactive” throughout. Further, the result in [5] was inactive.

As to `CC1(COc2ccc(CC3SC(=O)NC3=O)cc2)CCCCC1` (stereo not drawn), the Potency result in assay [1], in assay [2], in assay [3], in assay [4], in assay [6] and in assay [12] was “inactive” throughout. In addition, the Potency entry in assay [7], in assay [8], in assay [13], in [10], in [11] and in assay [15] was “inactive” throughout. For the same compound, the compound was classed as inactive in assay [5] and in assay [14]. Further, the Potency in assay [9] is 10.6 µM (active).

With `CO[C@@H]1[C@@H](O[C@@H]2O[C@H](C)[C@@H](O[C@H]3C[C@@](C)(O)[C@@H](O)[C@H](C)O3)[C@H](N(C)C)[C@H]2O)[C@@H](CC=O)C[C@@H](C)[C@@H](O[C@@H]2CC[C@H](N(C)C)[C@@H](C)O2)/C=C/C=C/C[C@@H](C)OC(=O)C[C@H]1OC(C)=O`, the Potency result in [1], in assay [2], in [3], in assay [4], in assay [6] and in assay [12] was “inactive” in each case. The Potency entry in [7], in [16], in assay [13], in assay [10] and in [11] was “inactive” each time. Also, the compound was called inactive in assay [5].

On to `O=C(Nc1ccccc1)c1cc([N+](=O)[O-])ccc1Cl`, for which the Potency entry in [1], in assay [2], in [3], in assay [4], in assay [7] and in [16] was “inactive” throughout. In addition, the Potency result in assay [13], in [9], in assay [18], in assay [10], in [11] and in [15] was “inactive” throughout. Moreover, the Potency is 61.1 µM (active) in [6], 54.5 µM (active) in [12], 21.7 µM (active) in assay [8] and 48.6 µM (active) in assay [17].

Take `CC(=O)Nc1cccc(N)c1`: the Potency entry in assay [1], in assay [2], in [3], in [4], in [6] and in assay [7] was “inactive” in each case. In addition, the Potency result in assay [8], in [16], in assay [13], in assay [9], in [10] and in [11] was “inactive” each time. For the same compound, the compound was classed as inactive in assay [5] and in [14].

For `CC(C)Oc1ccccc1O`, the Potency entry in [1], in [2], in assay [3], in assay [4], in assay [6] and in assay [12] was “inactive” each time. For the same compound, the Potency entry in assay [7], in [8], in [13], in assay [10], in assay [11] and in assay [15] was “inactive” each time. Also, in assay [5], the result was inactive.

`C(/C=C/C=C/Nc1ccccc1)=Nc1ccccc1`: the Potency result in assay [1], in assay [2], in assay [3], in assay [4], in [6] and in assay [7] was “inactive” in each case. Moreover, the Potency entry in assay [16], in assay [9], in assay [10] and in assay [11] was “inactive” each time. For the same compound, the compound was called inactive in [5].
